Among the data in the supplement of paper PMC9177965 are cell viability activity values, retold here.

In the assay the test system is HT29 sg-Ctrl (RNF43 wildtype). Description: cell viability activity relative to DMSO (negative = inhibition); higher = more viable cells (less growth inhibition). The note with it: 5 µM; 96 h. How it is done:
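Broad Repurposing Library primary screen at a single dose of 5 uM. HT29 sg-Ctrl and HT29 RNF43 G659fs CRISPR-edited isogenic cells were seeded at 2500 cells/well in 384-well plates in duplicate and treated for 96 h. Viability was read by CellTiter-Glo and reported as % activity relative to DMSO, with MG132 as the positive control (negative = growth inhibition).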
As to `CN(Cc1cnc2nc(N)nc(N)c2n1)c1ccc(C(=O)N[C@@H](CCC(=O)O)C(=O)O)cc1`, the cell viability activity is -66%. As to `CCCCCC(O)c1cccc(OCc2ccc3ccccc3n2)c1` (configuration not stated), the cell viability activity is -64%. Turning to `Cc1ccc(/C=C2\CNC/C(=C\c3ccc(C)cc3)C2=O)cc1`, the cell viability activity is -92.7%. Regarding `COc1ccc2[nH]c3c(-c4cccc5ccccc45)nccc3c2c1`, the cell viability activity is -60.2%. Next, `O=C(Nc1cc(C(F)(F)F)cc(C(F)(F)F)c1)c1cc(Cl)ccc1O`: -90.9%; `CC(C)(N)c1cc(C(=O)N[C@@H]2CCc3ccc(Oc4ccnc5c4CCC(=O)N5)cc3C2)cc(C(F)(F)F)c1`: -59.3%; `CCCCC(=O)OCC(=O)[C@]1(O)Cc2c(O)c3c(c(O)c2[C@@H](O[C@H]2C[C@H](NC(=O)C(F)(F)F)[C@H](O)[C@H](C)O2)C1)C(=O)c1c(OC)cccc1C3=O`: -25.4%. For `CCN(CC)CCOc1ccc(Nc2ncc3cc(-c4c(Cl)cccc4Cl)c(=O)n(C)c3n2)cc1` the value was -80.3%. Consider `CCCS(=O)(=O)Nc1ccc(F)c(C(=O)c2c[nH]c3ncc(Cl)cc23)c1F`, for which the cell viability activity was -47.2%. As for `N#Cc1ccncn1`, the cell viability activity was -18.3%. In the case of `CO[C@@H]1[C@H](N(C)C(=O)c2ccccc2)C[C@H]2O[C@]1(C)n1c3ccccc3c3c4c(c5c6ccccc6n2c5c31)C(=O)NC4`, the cell viability activity was -61.4%. On to `COc1cc([C@@H]2c3cc4c(cc3[C@@H](O[C@@H]3O[C@@H]5CO[C@@H](C)O[C@H]5[C@H](O)[C@H]3O)[C@H]3COC(=O)[C@H]23)OCO4)cc(OC)c1OP(=O)(O)O`, for which the cell viability activity was -24.7%. For `COC(=O)[C@]12CCC(C)(C)C[C@H]1[C@H]1C(=O)C=C3[C@@]4(C)C=C(C#N)C(=O)C(C)(C)[C@@H]4CC[C@@]3(C)[C@]1(C)CC2`, the cell viability activity is -93.4%. For `CC(C)C[C@H](NC(=O)CNC(=O)c1cc(Cl)ccc1Cl)B(O)O`, the cell viability activity was -89.7%.

Regarding `COc1ccc(S(=O)(=O)N(C(C)=O)c2ccccc2/C=C/c2cc[n+]([O-])cc2)cc1`, the cell viability activity is -75.5%. As to `CNc1ncc2cc(-c3cc(NC(=O)NCCC(C)(C)C)c(F)cc3C)c(C)nc2n1`, the cell viability activity was -58.9%. For `C[C@@H](Oc1cc(-n2cnc3ccc(CN4CCN(C)CC4)cc32)sc1C(N)=O)c1ccccc1C(F)(F)F` the value was -76.1%. Take `C=C1/C(=C\C=C2/CCC[C@]3(C)[C@@H]([C@H](C)CCCC(C)C)CC[C@@H]23)C[C@@H](O)C[C@@H]1O`: the cell viability activity was -70%.

As for `O=C(Nc1ccccc1-c1cn2c(CN3CCNCC3)csc2n1)c1cnc2ccccc2n1`, the cell viability activity is -81.8%. With `CN1CC[C@@H](c2c(O)cc(O)c3c(=O)cc(-c4ccccc4Cl)oc23)[C@@H]1CO`, the cell viability activity was -82.7%. On to `COc1ccc(N(C)c2nc(C)nc3ccccc23)cc1`, for which the cell viability activity was -68%.

Turning to `CCOc1ccc(Cc2nccc3cc(OCC)c(OCC)cc23)cc1OCC`, the cell viability activity was -25.2%. Turning to `CCc1c2c(nc3ccc(O)cc13)-c1cc3c(c(=O)n1C2)COC(=O)[C@]3(O)CC`, the cell viability activity is -63.3%. For `Nc1ncccc1-c1nc2ccc(-c3ccccc3)nc2n1-c1ccc(C2(N)CCC2)cc1`, the cell viability activity is -49.1%.

Take `CC1(C)CC(Oc2ccc(-c3ccc(-c4cn[nH]c4)cc3O)nn2)CC(C)(C)N1`: the cell viability activity was -89.2%. On to `Clc1ccc(C2(c3ccc(-c4cn[nH]c4)cc3)CCNCC2)cc1`, for which the cell viability activity is -86.8%.

With `COc1cccc(OCCCN)c1-c1cc(Nc2cnc(C#N)cn2)n[nH]1`, the cell viability activity was -86.9%. With `CN(C)Cc1c(C(=O)NCCOc2ccc(C(=O)NO)cc2)oc2ccccc12`, the cell viability activity was -85.2%. On to `CN(C)C(=S)SC(=S)N(C)C`, for which the cell viability activity was -29.9%. For `COCCOC(=O)C1=C(C)NC(C)=C(C(=O)OC/C=C/c2ccccc2)C1c1cccc([N+](=O)[O-])c1` (configuration not stated) the value was -50.7%; for `Cc1ccc(C(=O)N(CCCN)[C@@H](c2oc3cc(Cl)ccc3c(=O)c2Cc2ccccc2)C(C)C)cc1`, -78.3%; for `COc1ccc(NC(=O)c2ccc(-c3ccc(-c4noc(C)n4)cc3C)cc2)cc1OCCN(C)C`, -90.6%. As for `Cn1ccc2cc(NC(=O)Nc3cccnc3)ccc21`, the cell viability activity was -52%. On to `COc1c/c(=C2\C=c3ccccc3=N2)[nH]/c1=C\c1[nH]c(C)cc1C`, for which the cell viability activity is -88.7%. Take `COc1ccc(/C=C\c2cc(OC)c(OC)c(OC)c2)cc1O`: the cell viability activity was -58.3%. Take `CCCCCCCCCCC(CO)CCCCCCCC` (configuration not stated): the cell viability activity is -76.7%.

Consider `CN[C@@H]1C[C@H]2O[C@@](C)([C@@H]1OC)n1c3ccccc3c3c4c(c5c6ccccc6n2c5c31)C(=O)N[C@H]4O`, for which the cell viability activity was -91.7%.
